± gives the standard deviation of the averaged measurements.
Key:
Experiment in all cases: promoter activity interaction Z-score (Lux/OD deviation from empty-vector control); higher = stronger promoter induction by the compound
[1] = tested on: E. coli BW25113 acrABp lux reporter
Procedure, shortened: (§1)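 At 37°C, E. coli BW25113 reporter cultures in 40 µl LB Lennox in 384-well plates were read for OD600 and luminescence every 30 min for 12 h. Windows were 0–8 h for wild type and 1–9 h for deletion strains, and wells under 10% of the median growth value were removed. The score is the Z-transformed residual of growth-normalised luminescence against a control fit.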

[2] = tested on: E. coli BW25113 micFp lux reporter
Procedure, shortened: as §1

[3] = tested on: E. coli BW25113 ompFp lux reporter
Procedure, shortened: as §1

[4] = tested on: E. coli BW25113 robp lux reporter
Procedure, shortened: as §1

[5] = tested on: E. coli BW25113 soxSp lux reporter
Procedure, shortened: as §1

[6] = tested on: E. coli BW25113 tolCp lux reporter
Procedure, shortened: as §1

[7] = tested on: E. coli BW25113 marRABp lux reporter
Procedure, shortened: as §1

[8] = 0.28 µg/ml, genetic background: wild type
[9] = 0.28 µg/ml, genetic background: ΔmarA
[10] = 0.28 µg/ml, genetic background: Δrob
[11] = 0.28 µg/ml, genetic background: ΔsoxS
[12] = 0.56 µg/ml, genetic background: wild type
[13] = 0.56 µg/ml, genetic background: ΔmarA
[14] = 0.56 µg/ml, genetic background: Δrob
[15] = 0.56 µg/ml, genetic background: ΔsoxS
[16] = 1.1 µg/ml, genetic background: wild type
[17] = 1.1 µg/ml, genetic background: ΔmarA
[18] = 1.1 µg/ml, genetic background: Δrob
[19] = 1.1 µg/ml, genetic background: ΔsoxS
[20] = 2.2 µg/ml, genetic background: wild type
[21] = 1.9 µg/ml, genetic background: wild type
[22] = 1.9 µg/ml, genetic background: ΔmarA
[23] = 1.9 µg/ml, genetic background: Δrob
[24] = 1.9 µg/ml, genetic background: ΔsoxS
[25] = 3.7 µg/ml, genetic background: wild type
[26] = 3.7 µg/ml, genetic background: ΔmarA
[27] = 3.7 µg/ml, genetic background: Δrob
[28] = 3.7 µg/ml, genetic background: ΔsoxS
[29] = 7.4 µg/ml, genetic background: wild type
[30] = 7.4 µg/ml, genetic background: ΔmarA
[31] = 7.4 µg/ml, genetic background: Δrob
[32] = 7.4 µg/ml, genetic background: ΔsoxS

CC[C@H]1OC(=O)[C@H](C)[C@@H](O[C@H]2C[C@@](C)(OC)[C@@H](O)[C@H](C)O2)[C@H](C)[C@@H](O[C@@H]2O[C@H](C)C[C@H](N(C)C)[C@H]2O)[C@](C)(O)C[C@@H](C)CN(C)[C@H](C)[C@@H](O)[C@]1(C)O [Azithromycin]
promoter activity interaction Z-score [1, 8]: 0.612 ± 0.28
promoter activity interaction Z-score [1, 9]: -0.667 ± 0.48
promoter activity interaction Z-score [1, 10]: 0.324 ± 0.28
promoter activity interaction Z-score [1, 11]: 0.489 ± 0.8
promoter activity interaction Z-score [1, 12]: 1.13 ± 0.12
promoter activity interaction Z-score [1, 13]: 0.048 ± 0.66
promoter activity interaction Z-score [1, 14]: 2.23 ± 0.08
promoter activity interaction Z-score [1, 15]: 3.66 ± 1.6
promoter activity interaction Z-score [1, 16]: 4.08 ± 1
promoter activity interaction Z-score [1, 17]: 6.35 ± 6.2
promoter activity interaction Z-score [1, 18]: 3.65 ± 1.2
promoter activity interaction Z-score [1, 19]: 4.28 ± 1.8
promoter activity interaction Z-score [1, 20]: 7.14 ± 1.1
promoter activity interaction Z-score [2, 8]: 0.698 ± 0.19
promoter activity interaction Z-score [2, 9]: -0.163 ± 0.0028
promoter activity interaction Z-score [2, 10]: 0.125 ± 0.087
promoter activity interaction Z-score [2, 11]: 0.248 ± 0.093
promoter activity interaction Z-score [2, 12]: 0.273 ± 0.86
promoter activity interaction Z-score [2, 13]: -0.14 ± 0.018
promoter activity interaction Z-score [2, 14]: 0.558 ± 0.35
promoter activity interaction Z-score [2, 15]: -0.483 ± 0.018
promoter activity interaction Z-score [2, 16]: -0.839 ± 0.87
promoter activity interaction Z-score [2, 17]: -0.439 ± 0.056
promoter activity interaction Z-score [2, 18]: 0.39 ± 0.33
promoter activity interaction Z-score [2, 19]: -0.925 ± 0.18
promoter activity interaction Z-score [2, 20]: -1.39
promoter activity interaction Z-score [3, 8]: 0.438 ± 0.0074
promoter activity interaction Z-score [3, 9]: -0.225 ± 0.85
promoter activity interaction Z-score [3, 10]: 0.663 ± 0.29
promoter activity interaction Z-score [3, 11]: 0.266 ± 1.3
promoter activity interaction Z-score [3, 12]: 1.95 ± 0.52
promoter activity interaction Z-score [3, 13]: 1.13 ± 0.094
promoter activity interaction Z-score [3, 14]: 3.25 ± 1.9
promoter activity interaction Z-score [3, 15]: 2.77 ± 0.12
promoter activity interaction Z-score [3, 16]: 0.0139 ± 0.62
promoter activity interaction Z-score [3, 17]: 0.739 ± 3.3
promoter activity interaction Z-score [3, 18]: -0.756 ± 0.22
promoter activity interaction Z-score [3, 19]: 3.18 ± 1.5
promoter activity interaction Z-score [4, 8]: -0.606 ± 0.46
promoter activity interaction Z-score [4, 9]: -2.26 ± 0.22
promoter activity interaction Z-score [4, 10]: -1.42 ± 0.052
promoter activity interaction Z-score [4, 11]: -1.11 ± 0.5
promoter activity interaction Z-score [4, 12]: -1.97 ± 0.83
promoter activity interaction Z-score [4, 13]: -2.42 ± 0.28
promoter activity interaction Z-score [4, 14]: -1.4 ± 0.26
promoter activity interaction Z-score [4, 15]: -1.99 ± 0.19
promoter activity interaction Z-score [4, 16]: -3.21 ± 1
promoter activity interaction Z-score [4, 17]: -3.49 ± 0.67
promoter activity interaction Z-score [4, 18]: -2.09 ± 0.15
promoter activity interaction Z-score [4, 19]: -2.73 ± 0.21
promoter activity interaction Z-score [4, 20]: -3.03
promoter activity interaction Z-score [5, 8]: 0.146 ± 0.018
promoter activity interaction Z-score [5, 9]: -0.132 ± 0.027
promoter activity interaction Z-score [5, 10]: 0.101 ± 0.33
promoter activity interaction Z-score [5, 11]: 0.569 ± 0.9
promoter activity interaction Z-score [5, 12]: 0.342 ± 0.019
promoter activity interaction Z-score [5, 13]: -0.134 ± 0.052
promoter activity interaction Z-score [5, 14]: 0.401 ± 0.02
promoter activity interaction Z-score [5, 15]: 1.917 ± 0.018
promoter activity interaction Z-score [5, 16]: 2.27 ± 0.33
promoter activity interaction Z-score [5, 17]: 1.16 ± 0.1
promoter activity interaction Z-score [5, 18]: 1.69 ± 0.21
promoter activity interaction Z-score [5, 19]: 2.06 ± 0.22
promoter activity interaction Z-score [5, 20]: 2.59 ± 1.8
promoter activity interaction Z-score [6, 8]: 1.23 ± 0.81
promoter activity interaction Z-score [6, 9]: 0.138 ± 0.034
promoter activity interaction Z-score [6, 10]: 0.66 ± 0.69
promoter activity interaction Z-score [6, 11]: 2.05 ± 0.54
promoter activity interaction Z-score [6, 12]: 1.21 ± 1.3
promoter activity interaction Z-score [6, 13]: 0.283 ± 0.058
promoter activity interaction Z-score [6, 14]: 1.89 ± 0.14
promoter activity interaction Z-score [6, 15]: 2.57 ± 1.3
promoter activity interaction Z-score [6, 16]: 3.44 ± 0.47
promoter activity interaction Z-score [6, 17]: 1.58 ± 1.8
promoter activity interaction Z-score [6, 18]: 4.99 ± 0.58
promoter activity interaction Z-score [6, 19]: 4.53 ± 2
promoter activity interaction Z-score [6, 20]: 5.2 ± 2.8

CCCCCCCCCCCCC[N+](C)(C)Cc1ccccc1 [Benzalkonium]
promoter activity interaction Z-score [1, 21]: -0.513 ± 0.068
promoter activity interaction Z-score [1, 22]: -0.237 ± 0.34
promoter activity interaction Z-score [1, 23]: -0.388 ± 0.4
promoter activity interaction Z-score [1, 24]: 0.294 ± 0.89
promoter activity interaction Z-score [1, 25]: -0.16 ± 0.06
promoter activity interaction Z-score [1, 26]: -0.795 ± 0.15
promoter activity interaction Z-score [1, 27]: -0.554 ± 0.18
promoter activity interaction Z-score [1, 28]: 0.231 ± 0.94
promoter activity interaction Z-score [1, 29]: -0.426 ± 0.23
promoter activity interaction Z-score [1, 30]: -0.878 ± 0.33
promoter activity interaction Z-score [1, 31]: -0.727 ± 0.24
promoter activity interaction Z-score [1, 32]: 0.0433 ± 0.71
promoter activity interaction Z-score [7, 21]: -0.577 ± 0.068
promoter activity interaction Z-score [7, 22]: 0.106 ± 0.047
promoter activity interaction Z-score [7, 23]: -0.463 ± 0.11
promoter activity interaction Z-score [7, 24]: -0.158 ± 0.0077
promoter activity interaction Z-score [7, 25]: -0.168 ± 0.0038
promoter activity interaction Z-score [7, 26]: -0.194 ± 0.23
promoter activity interaction Z-score [7, 27]: -0.586 ± 0.14
promoter activity interaction Z-score [7, 28]: -0.214 ± 0.035
promoter activity interaction Z-score [7, 29]: -0.235 ± 0.61
promoter activity interaction Z-score [7, 30]: -0.581 ± 0.057
promoter activity interaction Z-score [7, 31]: -0.529 ± 0.065
promoter activity interaction Z-score [7, 32]: -0.255 ± 0.23
promoter activity interaction Z-score [2, 21]: -0.76 ± 0.023
promoter activity interaction Z-score [2, 22]: 0.0652 ± 0.0013
promoter activity interaction Z-score [2, 23]: 0.0861 ± 0.12
promoter activity interaction Z-score [2, 24]: 0.559 ± 0.1
promoter activity interaction Z-score [2, 25]: -0.0239 ± 0.31
promoter activity interaction Z-score [2, 26]: 0.0187 ± 0.025
promoter activity interaction Z-score [2, 27]: -0.0547 ± 0.088
promoter activity interaction Z-score [2, 28]: 0.312 ± 0.19
promoter activity interaction Z-score [2, 29]: -0.0221 ± 0.06
promoter activity interaction Z-score [2, 30]: 0.112 ± 0.063
promoter activity interaction Z-score [2, 31]: -0.178 ± 0.013
promoter activity interaction Z-score [2, 32]: 0.584 ± 0.26
promoter activity interaction Z-score [3, 21]: -0.908 ± 0.23
promoter activity interaction Z-score [3, 22]: -0.356 ± 0.42
promoter activity interaction Z-score [3, 23]: -1.25 ± 0.58
promoter activity interaction Z-score [3, 24]: -0.386 ± 0.51
promoter activity interaction Z-score [3, 25]: -0.513 ± 0.059
promoter activity interaction Z-score [3, 26]: -0.652 ± 0.036
promoter activity interaction Z-score [3, 27]: -1.38 ± 0.51
promoter activity interaction Z-score [3, 28]: -0.498 ± 0.53
promoter activity interaction Z-score [3, 29]: -0.731 ± 0.65
promoter activity interaction Z-score [3, 30]: -1.05 ± 0.44
promoter activity interaction Z-score [3, 31]: -1.75 ± 0.21
promoter activity interaction Z-score [3, 32]: -0.339 ± 0.55
promoter activity interaction Z-score [4, 21]: -1.53 ± 0.13
promoter activity interaction Z-score [4, 22]: -0.233 ± 0.25
promoter activity interaction Z-score [4, 23]: -0.222 ± 1.1
promoter activity interaction Z-score [4, 24]: -0.27 ± 0.21
promoter activity interaction Z-score [4, 25]: -0.668 ± 0.089
promoter activity interaction Z-score [4, 26]: -0.453 ± 0.016
promoter activity interaction Z-score [4, 27]: -0.648 ± 0.67
promoter activity interaction Z-score [4, 28]: -0.627 ± 0.58
promoter activity interaction Z-score [4, 29]: -0.364 ± 0.19
promoter activity interaction Z-score [4, 30]: -0.432 ± 0.13
promoter activity interaction Z-score [4, 31]: -0.777 ± 0.35
promoter activity interaction Z-score [4, 32]: -0.0429 ± 0.032
promoter activity interaction Z-score [5, 21]: -0.311 ± 0.12
promoter activity interaction Z-score [5, 22]: 0.435 ± 0.12
promoter activity interaction Z-score [5, 23]: 0.153 ± 0.081
promoter activity interaction Z-score [5, 24]: 0.8 ± 0.97
promoter activity interaction Z-score [5, 25]: -0.00893 ± 0.087
promoter activity interaction Z-score [5, 26]: 0.517 ± 0.017
promoter activity interaction Z-score [5, 27]: -0.0801 ± 0.15
promoter activity interaction Z-score [5, 28]: 0.388 ± 0.66
promoter activity interaction Z-score [5, 29]: -0.156 ± 0.16
promoter activity interaction Z-score [5, 30]: 0.256 ± 0.12
promoter activity interaction Z-score [5, 31]: -0.261 ± 0.034
promoter activity interaction Z-score [5, 32]: 0.23 ± 0.41
promoter activity interaction Z-score [6, 21]: -0.208 ± 0.53
promoter activity interaction Z-score [6, 22]: 1.08 ± 0.12
promoter activity interaction Z-score [6, 23]: 1.06 ± 0.98
promoter activity interaction Z-score [6, 24]: 0.966 ± 0.54
promoter activity interaction Z-score [6, 25]: -0.106 ± 0.92
promoter activity interaction Z-score [6, 26]: 1.89 ± 1.1
promoter activity interaction Z-score [6, 27]: -0.289 ± 0.39
promoter activity interaction Z-score [6, 28]: 0.246 ± 0.11
promoter activity interaction Z-score [6, 29]: 0.0455 ± 1.8
promoter activity interaction Z-score [6, 30]: 0.506 ± 0.55
promoter activity interaction Z-score [6, 31]: -0.0996 ± 0.22
promoter activity interaction Z-score [6, 32]: 1.32 ± 2
promoter activity interaction Z-score ([6]; 14.9 µg/ml, genetic background: ΔsoxS): 1.08 ± 0.5
